Screening data: PubChem, National Center for Advancing Translational Sciences (NCATS)
Shown are actives, neighbours in structure and some others; about 2.8% of the full set was active somewhere.
TGFb inhibitor: qHTS for Inhibitors of TGF-b; Potency, µM (highest dose often 46.1 µM), for inactives: at the top dose activity, negative = inhibition, usual class: inhibitors; 410,000 tested, 1.2% active; HepG2 CAGA-GFP TGF-b/SMAD3 reporter, GFP fluorescence, 18 h; TGF-beta stimulated, 500 pg/mL final; AID 588855, 2011; note: potency is the fitted concentration of half-maximal effect; % is set by controls: 0 for no effect and ±100 for the full control effect; nearly all actives have a fitted effect of over 65% in size
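Cell-based qHTS in HEPG2 carrying a CAGA-GFP Smad reporter; compounds added before 500 pg/mL final TGF-beta, 18 h incubation at 37 degrees C, GFP fluorescence quantified per cell by imaging cytometry.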
ATXN viability: Viability Counterscreen for Primary qHTS for Inhibitors of ATXN expression; S2 cells (HEK-293 line with an ATXN2-luciferase reporter) viability, CellTiter-Fluor protease fluorescence, 24 h; Potency, µM (series often up to 56.7 µM), hits mostly cytotoxic; 400,000 tested, 0.49% active; AID 651635, 2014; note: potency is the fitted concentration of half-maximal effect; nearly all actives have a fitted effect of over 40% in size
ATXN2 expr inh: Primary qHTS for Inhibitors of ATXN expression; HEK-293 ATXN2-luciferase reporter, luminescence, 24 h; Potency, µM (series often up to 57 µM), for inactives: top-dose activity change, negative = inhibition, actives largely listed as inhibitors; 360,000 tested, 0.72% active; note: potency is the fitted concentration of half-maximal effect; % is set by controls: 0 for no effect and ±100 for the full control effect; nearly all actives have a fitted effect of over 55% in size
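ATXN2-luciferase reporter cells (luciferase flanked by upstream and downstream ATXN2 gene portions) were treated 24 h at 37 °C with compounds at up to 57 uM. SteadyGlo luminescence gave expression; GF-AFC fluorescence gave viability.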
Six1-Eya2 inh: qHTS Assay for Inhibitors of the Six1/Eya2 Interaction | Homeobox protein SIX1 (Homo sapiens) + Protein phosphatase EYA2 (Homo sapiens), … | AlphaScreen GST-Six1/His-Eya2 binding, biochemical; stronger effect = lower value | activity change, % (no concentration beside the values) | 360,000 tested, 0.56% active | AID 651725, 2012; in the data active = activity change below about -65%; inconclusive = mostly about -30% to -63%; note: % is set by controls: 0 for no effect and ±100 for the full control effect
Target sequence (O00167 whole entry, looked up): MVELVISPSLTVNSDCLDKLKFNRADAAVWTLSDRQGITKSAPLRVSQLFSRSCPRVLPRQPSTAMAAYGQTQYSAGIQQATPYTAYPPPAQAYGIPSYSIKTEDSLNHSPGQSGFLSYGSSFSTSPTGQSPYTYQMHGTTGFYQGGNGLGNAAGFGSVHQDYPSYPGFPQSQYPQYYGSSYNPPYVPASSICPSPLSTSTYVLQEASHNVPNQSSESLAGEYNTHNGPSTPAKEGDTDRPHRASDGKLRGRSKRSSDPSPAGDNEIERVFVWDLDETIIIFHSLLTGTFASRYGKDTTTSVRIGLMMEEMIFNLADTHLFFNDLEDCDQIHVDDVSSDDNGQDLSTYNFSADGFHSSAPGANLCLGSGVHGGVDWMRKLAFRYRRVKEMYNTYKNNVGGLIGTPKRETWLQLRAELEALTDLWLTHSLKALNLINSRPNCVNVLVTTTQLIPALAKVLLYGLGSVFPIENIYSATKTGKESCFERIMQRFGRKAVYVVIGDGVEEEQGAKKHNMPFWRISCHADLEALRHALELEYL
Target sequence (Q15475 whole entry, looked up): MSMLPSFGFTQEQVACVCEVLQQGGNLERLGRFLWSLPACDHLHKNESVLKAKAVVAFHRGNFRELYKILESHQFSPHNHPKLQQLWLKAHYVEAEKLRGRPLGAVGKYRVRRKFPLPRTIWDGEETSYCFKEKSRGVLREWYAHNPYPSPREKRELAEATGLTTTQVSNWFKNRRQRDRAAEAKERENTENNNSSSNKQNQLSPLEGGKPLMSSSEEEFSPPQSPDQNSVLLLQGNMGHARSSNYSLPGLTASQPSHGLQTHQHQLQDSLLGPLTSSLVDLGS
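AlphaScreen luminescence read after one hour at 37 °C in darkness. Pin-transferred compounds met GST-Six1 and His-Eya2 protein (5X stock 250 nM/500 nM) plus glutathione donor and Ni-chelate acceptor beads (5X, 50 ug/mL).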
HepG2 tox: qHTS for Inhibitors of TGF-b: Cytotox Counterscreen; HepG2 CAGA-GFP viability, ATP luminescence, 18 h; Potency, µM (highest dose often 46.1 µM), without a hit: at the highest dose activity change, negative = cytotoxicity, most hits filed as cytotoxic; 410,000 tested, 0.76% active; AID 588856, 2011; note: potency is the fitted concentration of half-maximal effect
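CellTiter-Glo luminescence gave cytotoxicity after 18 hours at 37 degrees C. The cells were HepG2 CAGA-GFP in 1% FBS DMEM, stimulated with 500 pg/mL TGF-beta after compound addition. %Activity was normalised to no-cell wells (complete cell-killing) and DMSO (no toxicity), and curves were fitted and classified.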
CtBP-E1A inh: qHTS Assay for Inhibitors of the CtBP/E1A Interaction; CtBP / adenovirus E1A interaction (AlphaScreen); AlphaScreen GST-E1A/His-CtBP binding, 1536-well; stronger effect = lower value; activity change, % (no concentration beside the values); 340,000 tested, 0.49% active; AID 651724, 2012; in the data active = activity change below about -65%; inconclusive = mostly about -30% to -63%; note: % is set by controls: 0 for no effect and ±100 for the full control effect
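Homogeneous bead-based format: GST-tagged E1A captured on glutathione donor beads, His-tagged CtBP on nickel acceptor beads; compounds precede bead addition by 2 h at 37 °C.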
* = called active by the depositor. Unless noted, calls come from the whole dose curve; as a rule, active = well fitted curve in the direction sought with a large enough effect; inconclusive = small, poorly fitted or top-dose-only effect, or another doubt; inactive = no such curve, though single readings can be large; an effect the other way counts as inactive or inconclusive.

Screening Cc1cnc(-n2ncc(C(=O)NC(C)(C)CO)c2-c2cccs2)nc1-c1ccc(F)cc1 returned ATXN viability inactive.
Screening Cc1ccc(-n2c(Cl)c(Cl)nc(Cl)c2=O)cc1 returned TGFb inhibitor 5µM*, ATXN2 expr inh 5.3µM*, Six1-Eya2 inh -8, HepG2 tox 7.1µM* and CtBP-E1A inh -15.
O=C(Cn1c(SCC(=O)Nc2ccc(F)cc2)nc2ccccc21)NCc1ccc(F)cc1 was read as TGFb inhibitor -25%, ATXN viability inconclusive, ATXN2 expr inh -17% and HepG2 tox -58%.
`CC1(C(=O)Nc2cccc(Oc3ccccc3)c2)CCN1Cc1cc2ccccc2o1` (stereo not drawn) gave TGFb inhibitor -10%, ATXN viability inactive, ATXN2 expr inh 13%, Six1-Eya2 inh -1, HepG2 tox -2% and CtBP-E1A inh 12.
COC(=O)c1c(Cl)c2n3ccccc3c(C)c(-c3ccccc3)c-2c1C(=O)OC was read as TGFb inhibitor 0%, ATXN viability inactive, ATXN2 expr inh -22%, Six1-Eya2 inh -68*, HepG2 tox -21% and CtBP-E1A inh inconclusive.
`O=C(CNC(=O)c1ccncc1)N/N=C/c1ccc(Br)cc1` gave TGFb inhibitor -3%, ATXN viability inactive, Six1-Eya2 inh 10 and HepG2 tox -53%.
Cc1nc2n(c(=O)c1CCN1CCC(C(=O)c3ccc(F)cc3)CC1)CCS2 was read as ATXN viability inactive and ATXN2 expr inh inconclusive.
Screening O=C1C=CC2(O[C@H](c3ccccc3)[C@@H](c3ccccc3)O2)[C@H](Sc2ccccc2O)C1 returned TGFb inhibitor 2.8µM*, ATXN2 expr inh 4µM*, Six1-Eya2 inh inconclusive, HepG2 tox -103% and CtBP-E1A inh -2.
`CCOc1ccccc1CNC(=O)CCn1ccc2cc(S(=O)(=O)N3CCC(C)CC3)ccc21` gave TGFb inhibitor -1%, ATXN viability inactive, ATXN2 expr inh -17% and HepG2 tox -26%.
For CCCCN1CC(c2nc3ccccc3n2CCCCOc2c(C)cccc2C)CC1=O (stereo not drawn) the results were TGFb inhibitor inconclusive, ATXN viability inconclusive, ATXN2 expr inh 22µM* and HepG2 tox -118%.
For COC(=O)c1ccccc1NC1=C/C(=N\S(=O)(=O)c2ccc(C(=O)O)cc2)c2ccccc2C1=O the results were TGFb inhibitor 8.9µM*, ATXN viability 18µM*, ATXN2 expr inh inconclusive, Six1-Eya2 inh inconclusive, HepG2 tox 16µM* and CtBP-E1A inh -80*.
CC(=O)Nc1ccc2c(c1)Cc1c-2cc(Cl)c(NC(C)=O)c1Cl was read as TGFb inhibitor 20%, ATXN viability inconclusive, ATXN2 expr inh 6%, Six1-Eya2 inh -9, HepG2 tox 7% and CtBP-E1A inh -1.
For Cc1c(C(=O)N/N=C/c2cccnc2)sc(N)c1C#N the results were TGFb inhibitor 10µM*, ATXN viability inactive, ATXN2 expr inh 2%, Six1-Eya2 inh -15, HepG2 tox 6.3µM* and CtBP-E1A inh -21.
`O=C(COc1ccc(-c2ccccc2)cc1)N/N=C/c1cc(O)ccc1Br` gave TGFb inhibitor 13µM*, ATXN viability inconclusive, ATXN2 expr inh -6%, Six1-Eya2 inh -13, HepG2 tox -63% and CtBP-E1A inh -20.
Screening COc1ccc(F)c(CN2CCC3(CCC(CNC(=O)c4cc(C)nn4C)O3)CC2)c1 (stereo not drawn) returned ATXN viability inactive.
Screening COc1ccc(CCN(Cc2ccccn2)C(=S)Nc2cccc(C)c2)cc1OC returned TGFb inhibitor -6%, ATXN viability inconclusive, ATXN2 expr inh -9%, Six1-Eya2 inh 15, HepG2 tox 5µM* and CtBP-E1A inh 18.
Oc1ccc(-c2nc3ncccn3c2Nc2ccc3c(c2)OCCO3)cc1 was read as TGFb inhibitor 14%, ATXN viability inactive, ATXN2 expr inh 2%, Six1-Eya2 inh -29, HepG2 tox 20% and CtBP-E1A inh -19.
N=C1N=C(N)c2cc3ccccc3cc21 was read as ATXN viability 32µM* and ATXN2 expr inh 18µM*.
Screening O=Cc1s/c(=N\S(=O)(=O)c2ccccc2)n(CCCCl)c1Cl returned TGFb inhibitor 4µM*, ATXN viability 5µM*, ATXN2 expr inh inconclusive, Six1-Eya2 inh -12, HepG2 tox 8.9µM* and CtBP-E1A inh 3.
For O=C(N/N=C/c1ccccc1O)C1CC(=O)N(c2ccc(Cl)cc2)C1 (stereo not drawn) the results were TGFb inhibitor -28%, ATXN viability inactive, ATXN2 expr inh 6.3µM*, Six1-Eya2 inh inconclusive, HepG2 tox -13% and CtBP-E1A inh -84*.
`Cc1nc2cccnc2n1C1CCN(C(=O)Nc2ccc(Cl)cc2)CC1` gave TGFb inhibitor -2%, ATXN viability inactive, ATXN2 expr inh 15% and HepG2 tox -22%.
Screening COc1cccc(-c2cc(NC=O)c3ncc(-c4ccc(C(C)=O)cc4)n3c2)c1 returned TGFb inhibitor 18µM*, ATXN viability inactive, ATXN2 expr inh inconclusive, Six1-Eya2 inh -2, HepG2 tox 2% and CtBP-E1A inh -2.
`CCOC(=O)c1ccccc1NC(=O)Cn1ncc2c([nH]c3ccccc32)c1=O` gave TGFb inhibitor -4%, ATXN viability inactive, ATXN2 expr inh -11% and HepG2 tox -4%.
`Cc1cc(C)n(-c2nc(NC(C)(C)C)nc(NC(C)(C)C)n2)n1` gave TGFb inhibitor 22%, ATXN viability inactive, ATXN2 expr inh -13%, Six1-Eya2 inh -1, HepG2 tox 1% and CtBP-E1A inh -5.
CCS(=O)(=O)c1ccc(OC)c(N=Nc2ccc(O)c3ncccc23)c1 was read as TGFb inhibitor 5%, ATXN viability inactive, ATXN2 expr inh -7%, Six1-Eya2 inh -92*, HepG2 tox -12% and CtBP-E1A inh -96*.
`COc1cccc(NC(=S)NC(Cc2ccccc2)c2ccccc2)c1` (stereo not drawn) gave TGFb inhibitor 22µM*, ATXN viability inactive, Six1-Eya2 inh -5, HepG2 tox -24% and CtBP-E1A inh 3.
O=C(CN1C(=O)c2ccccc2S1(=O)=O)c1ccccc1 was read as TGFb inhibitor 0%, ATXN viability inactive, ATXN2 expr inh 14µM*, Six1-Eya2 inh 6, HepG2 tox 6% and CtBP-E1A inh 5.
